Data published in publication PMC5540273 (PLoS ONE, 2017).

What was measured:
Conditions in all cases: concentration: 1 μM, replicates: in singlicate; n = 1
CDK8 = system: CDK8
CDK9 = system: CDK9
CDKL1 = system: CDKL1
CDKL2 = system: CDKL2
CDKL3 = system: CDKL3
CDKL5 = system: CDKL5
CHEK1 = system: CHEK1
CHEK2 = system: CHEK2
CIT = system: CIT
CLK1 = system: CLK1
CLK2 = system: CLK2
CLK3 = system: CLK3
CLK4 = system: CLK4
CSF1R-autoinhibited = system: CSF1R-autoinhibited
CSF1R = system: CSF1R
CSK = system: CSK
CSNK1A1L = system: CSNK1A1L
CSNK1A1 = system: CSNK1A1
CSNK1D = system: CSNK1D
CSNK1E = system: CSNK1E
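Further: KINOMEscan kinase panel screen.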

Row | Structure (SMILES) | %Inh (CDK8) [%] | %Inh (CDK9) [%] | %Inh (CDKL1) [%] | %Inh (CDKL2) [%] | %Inh (CDKL3) [%] | %Inh (CDKL5) [%] | %Inh (CHEK1) [%] | %Inh (CHEK2) [%] | %Inh (CIT) [%] | %Inh (CLK1) [%] | %Inh (CLK2) [%] | %Inh (CLK3) [%] | %Inh (CLK4) [%] | %Inh (CSF1R-autoinhibited) [%] | %Inh (CSF1R) [%] | %Inh (CSK) [%] | %Inh (CSNK1A1L) [%] | %Inh (CSNK1A1) [%] | %Inh (CSNK1D) [%] | %Inh (CSNK1E) [%]
1 | COc1cc(Nc2nccc(-c3c(-c4cccc(NC(=O)c5c(F)cccc5F)c4)nn4ncccc34)n2)cc(OC)c1OC [GSK327238] | 4 | 0 | 20 | 13 | 62 | 10 | 0 | 14 | 71 | 23 | 0 | 0 | 2 | 55 | 100 | 98.1 | 7 | 0 | 23 | 94.7
2 | Cl.c1ccc(-c2ccc3c(Nc4ccc5[nH]ncc5c4)ccnc3c2)nc1 [GW440137] | 26 | 11 | 7 | 40 | 0 | 0 | 0 | 14 | 11 | 48 | 67 | 12 | 21 | 0 | 27 | 0 | 0 | 0 | 27 | 41
3 | C[C@@H](Oc1cc(-n2cnc3cc(-c4ccnc(NCCS(C)(=O)=O)c4)ccc32)sc1C(N)=O)c1ccccc1Cl [GSK907232] | 0 | 11 | 4 | 12 | 0 | 0 | 0 | 0 | 36 | 67 | 4 | 32 | 47 | 1 | 38 | 0 | 22 | 0 | 0 | 17
4 | Nc1ncc(-c2ccc3nccc(-c4ccncc4)c3c2)cc1S(=O)(=O)N1CCOCC1 [GSK1627798] | 4 | 0 | 0 | 4 | 0 | 0 | 0 | 0 | 7 | 63 | 72 | 55 | 54 | 0 | 3 | 0 | 7 | 3 | 37 | 42
5 | Nc1n[nH]c2cnc(-c3ccccc3)cc12 [SB-642124] | 0 | 53 | 1 | 58 | 0 | 0 | 0 | 0 | 19 | 69 | 73 | 20 | 64 | 0 | 17 | 0 | 8 | 0 | 12 | 16
6 | Nc1ncc(-c2cccnc2)c2scc(-c3ccc4c(c3)CCN4C(=O)Cc3ccccc3)c12 [GSK683281] | 36 | 0 | 26 | 29 | 0 | 7 | 18 | 0 | 49 | 36 | 0 | 19 | 18 | 5 | 99.2 | 23 | 21 | 4 | 13 | 35
7 | COc1cc(Nc2nccc(-c3c(-c4cccc(NC(=O)c5c(F)cccc5F)c4)nn4ccccc34)n2)cc(OC)c1OC [GSK323521] | 90 | 0 | 6 | 0 | 13 | 2 | 30 | 0 | 20 | 30 | 0 | 31 | 18 | 0 | 93 | 1 | 15 | 27 | 29 | 43
8 | Cn1cc(-c2ccc3c(c2)CCN3C(=O)Cc2cccc(Cl)c2)c2c(N)ncnc21 [GSK2606590] | 100 | 0 | 0 | 42 | 0 | 4 | 3 | 0 | 26 | 30 | 0 | 13 | 14 | 5 | 97.6 | 6 | 13 | 20 | 16 | 63
9 | Cc1cccc(NC(=O)Nc2ccc(Oc3ncnc4ccn(C)c34)cc2)c1 | 72 | 0 | 11 | 5 | 0 | 0 | 0 | 0 | 0 | 2 | 0 | 0 | 8 | 48 | 99.9 | 0 | 0 | 0 | 0 | 11
10 | c1ccc(-c2n[nH]cc2Nc2ccnc3ccccc23)nc1 [GW694077] | 30 | 0 | 3 | 31 | 0 | 0 | 0 | 18 | 61 | 98.2 | 94.3 | 25 | 96.5 | 29 | 7 | 0 | 20 | 40 | 55 | 63
